# Measured values as given in PubChem BioAssay AID372 (MTDP, 2006).
# Out of some 100,000 compounds screened, about 770 (0.77%) were called active. Cut-off read from the data, not from the text of the source: active = inhibition above about 50%; inactive = the rest. What follows is part of a selection rich in actives, with near analogues and random picks from the rest.
# Target: Gag-Pol polyprotein (Human immunodeficiency virus type 1 group M subtype B (isolate HXB2)) (UniProt P04585)
# Experiment: RNase H inhibition, HIV 1 Gag Pol polyprotein, FRET biochemical assay, screening (AID 372)
# Settings: HIV-1 RT RNase H, FRET RNA/DNA substrate fluorescence; at 10 µM; stronger effect = higher value
row,Compound,inhibition
1,C=CCOC(=O)C1=C(C)N(CC)C(=O)NC1c1ccc([N+](=O)[O-])cc1 (centres undefined),57% (active)
2,O=C(Nc1ncc(Cc2cccc([N+](=O)[O-])c2)s1)c1cccc([N+](=O)[O-])c1,11% (inactive)
3,Ic1ccc(Nc2nc3ccccc3nc2Nc2ccc(I)cc2)cc1,34% (inactive)
4,O=C(Cc1ccccc1)Nc1ccc2oc(-c3cccc(Cl)c3)nc2c1,6% (inactive)
5,CC(=O)Oc1ccc(C(=O)Nc2cccc(C(=O)O)c2C)cc1,55% (active)
6,COc1ccc(C(=O)NC(=S)Nc2ccc3oc(-c4ccc(OC)c(Cl)c4)nc3c2)cc1,20% (inactive)
7,O=C(N/N=C/c1ccc([N+](=O)[O-])cc1)c1ccccn1,7% (inactive)
8,COc1ccc(/C=C/c2nc3sc4c(c3c(=O)o2)CCCC4)cc1,14% (inactive)
9,CC1(C)C(c2ccccc2)=NC(c2ccccc2F)=[N+]1[O-],0% (inactive)
10,COc1ccc(C(=O)Nc2ccc(-c3nc4cc(C)c(C)cc4o3)cc2)cc1Cl,51% (active)
11,CCCOc1ccccc1/C=C1/SC(N2CCN(c3ccc(Cl)cc3)CC2)=NC1=O,12% (inactive)
12,N#Cc1c(/N=C/c2cc(Br)ccc2Br)sc2c1CCCC2,15% (inactive)
13,O=C1S/C(=C/c2cccc(O)c2)C(=O)N1c1ccccc1,24% (inactive)
14,CCOC(=O)c1ccc(NC(=O)c2cn(-c3ccccc3)nc2-c2ccccc2)cc1,9% (inactive)
15,N#C/C(=C\C=C\c1ccccc1[N+](=O)[O-])c1nc(-c2cc3cc([N+](=O)[O-])ccc3oc2=O)cs1,6% (inactive)
16,CCc1c(C)sc(NC(=O)C2CCCO2)c1C(N)=O (centres undefined),0% (inactive)
17,CCN(CC)CCOc1c(Cl)cc(C)cc1Cl,2% (inactive)
18,CCOc1ccc(N2C(=O)NC(=O)/C(=C/c3cccc4ccccc34)C2=O)cc1,73% (active)
19,O=C(COC(=O)c1cc(-c2ccccc2)nc2ccc(Cl)cc12)c1ccc([N+](=O)[O-])cc1,4% (inactive)
20,O=C(COC(=O)c1ccc2c(c1)OCCO2)c1ccc(Br)cc1,0% (inactive)
21,CCCCCCCNC1CC(=O)N(c2ccc(OCCC)cc2)C1=O (centres undefined),6% (inactive)
22,COc1ccc(OC)c(C2C(C(C)=O)=C(O)C(=O)N2CC2CCCO2)c1 (centres undefined),0% (inactive)
23,O=c1c2ccccc2c(-c2ccccc2)nn1Cc1cccc(Br)c1,15% (inactive)
24,O=C(CSc1nc2ccc(N3C(=O)c4ccccc4C3=O)cc2s1)c1ccccc1,8% (inactive)
25,COc1ccccc1NC(=O)Cc1ccc(F)cc1F,0% (inactive)
26,C=CCc1ccccc1OCCOc1ccc(Br)cc1/C=C(\C#N)C(N)=O,60% (active)
27,O=C(c1ccc(Cl)c(Cl)c1)c1ccc(N2CCOCC2)c([N+](=O)[O-])c1,54% (active)
28,CC1=C(C#N)C(c2ccccc2C(F)(F)F)C2=C(CCCC2=O)N1 (centres undefined),12% (inactive)
29,O=C(NCCN1CCOCC1)c1cc2nc(-c3ccc(Cl)cc3)cc(C(F)(F)F)n2n1,0% (inactive)
